Source: PubChem BioAssay (NCATS)
Activity calls are given as the source filed them.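 How the source made its calls: active means compounds whose dose series gives a full or clear partial fitted curve of increased nuclear translocation; inconclusive means weak partial curve or effect only at the top dose; inactive means no dose-dependent translocation response.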

molecular target: Glucocorticoid receptor (Homo sapiens) (UniProt P04150); assay: GR-GFP Redistribution (AID 450); conditions: U2OS GR-GFP nuclear translocation, laser cytometry, 2 h; series mostly up to 20.6 µM
Sequence (P04150 whole entry, looked up): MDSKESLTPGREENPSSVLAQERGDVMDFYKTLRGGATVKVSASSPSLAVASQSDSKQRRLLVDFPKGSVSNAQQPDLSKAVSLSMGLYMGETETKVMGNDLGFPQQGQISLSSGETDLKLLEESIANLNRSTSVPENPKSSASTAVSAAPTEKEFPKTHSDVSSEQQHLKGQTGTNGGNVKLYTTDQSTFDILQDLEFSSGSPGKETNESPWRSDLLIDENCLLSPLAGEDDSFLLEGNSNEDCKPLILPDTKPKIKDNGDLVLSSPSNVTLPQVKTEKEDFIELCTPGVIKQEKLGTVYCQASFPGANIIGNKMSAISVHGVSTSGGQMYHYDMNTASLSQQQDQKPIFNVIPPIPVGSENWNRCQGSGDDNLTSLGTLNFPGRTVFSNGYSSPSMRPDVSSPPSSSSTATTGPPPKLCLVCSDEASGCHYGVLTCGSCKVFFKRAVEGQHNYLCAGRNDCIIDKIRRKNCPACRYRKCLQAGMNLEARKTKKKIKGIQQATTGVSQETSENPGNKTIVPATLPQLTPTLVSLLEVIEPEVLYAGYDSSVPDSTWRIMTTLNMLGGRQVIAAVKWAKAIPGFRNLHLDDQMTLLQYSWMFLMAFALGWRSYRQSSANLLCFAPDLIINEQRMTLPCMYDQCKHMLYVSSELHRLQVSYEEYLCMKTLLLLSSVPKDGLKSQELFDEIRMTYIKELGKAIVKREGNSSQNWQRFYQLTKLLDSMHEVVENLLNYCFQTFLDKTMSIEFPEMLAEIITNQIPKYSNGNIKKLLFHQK
Excerpt: NIH Molecular Libraries Screening Centers Network [MLSCN]
NIH Chemical Genomics Center [NCGC]
The glucocorticoid receptor (GR) Redistribution assay (BioImage) enables the visualization of GR cytoplasmic to nuclear translocation by the use of a GR-GFP fusion. GR is normally cytosolic, however ligands such as dexamethasone, cause nuclear translocation where the protein binds to response elements and interacts with various co-factors to modulate transcription. Because both functional agonists and antagonists can induce nuclear translocation, this assay can detect ligands regardless of their effects on gene expression. GR-GFP expressing U20S cells were used here. Dexamethasone was the positive control for translocation and data normalization. Detection of nuclear translocation was performed in 1536-well plates using the Acumen laser scanning plate cytometer (TTP LabTech). Validation of this assay and a detailed protocol have been described.
NCGC Assay Protocol Summary:
GR-GFP U2OS cells were maintained in DMEM with Glutamax and high glucose, 1% v/v penicillin-streptomycin, and 0.5 mg/mL Geneticin. For cell culture, 10% […] fetal bovine serum (FBS) was used (Invitrogen #26140-079). For cell plating 10% dextran, charcoal-stripped FBS (Hyclone SH30068.03) was used. U2OS cells were trypsin treated, suspended in medium, and passed through a 40 um basket filter. The cells were seeded at 600 cells/5 uL/well into clear-bottom black sided 1536-well plates and incubated for approximately 20 hrs, 37degC, 5%, CO2 in a tissue culture incubator. Twenty-three nL of compound was delivered by pin tool and the plates were incubated as above for 2 hrs. The compounds were tested as a 7-point titration ranging from 46 uM to 0.6 nM. The cells were fixed using the Kalypsys Washer/Dispenser station. The fixing protocol involved aspiration of the cell media, addition of 6 uL/well of PBS, aspiration of PBS, addition of 5uL/well of 100% methanol, aspiration of methanol, and addition of 3 uL/well PBS with 1.5 uM propidium iodide (PI). The plates were read by the Acumen Explorer using a 1 x 8 um scan of the whole well area. PI fluorescence triggered the collection of PI and GFP signals. A nuclei population was defined by a 10 to 100 um width and depth filter that eliminated small and large fluorescent particles. Two subpopulations of nuclei were then defined by peak intensity of GFP fluorescence to obtain translocated and untranslocated objects. The number of translocated objects was used for data normalization.
Keywords: NIH Roadmap, MLSCN, MLI, MLSMR, sOGT, qHTS, NCGC
Potency means the concentration at half of the fitted maximal effect.

Potency, inactive:
CN(CCCCCNC(=O)/C=N/O)Cc1ccccc1 > 20.6 µM
N#Cc1ccc(-c2ccco2)nc1SCC(=O)c1ccc(Cl)cc1 > 20.6 µM
c1ccc2c(c1)NC(c1ccncc1)n1c-2nc2ccccc21 (stereo not given) > 20.6 µM
CCOC(=O)C1=C(N)n2c(s/c(=C\c3ccco3)c2=O)=C(C(=O)OC(C)C)C1c1ccco1 (stereo not given) > 20.6 µM
C/C(=N\O)C1(C)N(O)C(C)(C)C(c2ccco2)=[N+]1[O-] (stereo not given) > 20.6 µM
S=c1[nH]nc(-c2ccccc2)n1Cc1ccccc1 > 20.6 µM
C/C(=N/n1cnnc1)c1cccnc1 > 20.6 µM
CCOC(=O)CSc1nc(-c2ccc3c(c2)OCO3)ccc1C#N > 20.6 µM
COC(=O)C1=C(C)N=C2SC(C)C(=O)N2C1c1cccs1 (stereo not given) > 20.6 µM
CCc1nc(SCc2cccnc2)c(C#N)cc1C > 20.6 µM
CC(C)C[C@H](NC(=O)[C@@H](NC(=O)N[C@@H](Cc1ccccc1)C(=O)O)[C@H]1CCN=C(N)N1)C(=O)N[C@H](C=O)Cc1ccccc1 > 46 µM
O=C(C[N+]12CN3CN(CN(C3)C1)C2)c1ccc(-c2ccccc2)cc1 > 46 µM
CN1CCN(C(=O)CSc2nc(-c3cccs3)ccc2C#N)CC1 > 20.6 µM
CNc1oc(-c2ccc(Cl)cc2)nc1C#N > 20.6 µM
N#Cc1c(N2CCCCC2)nc(N2CCCCC2)c2c1CCN(Cc1ccccc1)C2 > 20.6 µM
CCn1cc(C(=O)NCc2ccco2)c(=O)c2cc(F)c(N3CCN(C(=O)c4ccco4)CC3)cc21 > 20.6 µM
COc1ccc(C(=O)Nc2nc(N)n(-c3ccccc3)n2)cc1OC > 20.6 µM
COc1ccc(Cn2c(CCCO)nc3ccccc32)cc1OC > 20.6 µM
CCN(CC)c1ccc2c(C)c(-c3ccc(N)cc3)c(=O)oc2c1 > 20.6 µM
COc1ccc(CCn2c(=N)c(C#N)cc3c(=O)n4ccccc4nc32)cc1 > 20.6 µM
Oc1c(Cl)cc(Cl)cc1CNc1ccc(Br)cn1 > 20.6 µM
Nc1nc2n(n1)C(c1ccc(F)cc1)CC(c1ccc(F)cc1)N2 (stereo not given) > 20.6 µM
COc1ccc2c(c1)C1(C)CC(C)(C)N2C(=O)N1c1ccccc1 (stereo not given) > 20.6 µM
COCc1cc(C)nc(N)c1C#N > 20.6 µM
Cc1nnc2n(C3CCCCC3)c(=O)c3c4c(sc3n12)COC(C)(C)C4 > 20.6 µM
CCOC(=O)C1=C(N)n2c(s/c(=C\c3cccnc3)c2=O)=C(C(=O)OC)C1c1cccnc1 (stereo not given) > 20.6 µM
CCc1[nH]c(=O)c(C#N)c2c1CCCC2 > 20.6 µM
O=c1c2ccccc2ncn1Cc1ccco1 > 20.6 µM
O=c1[nH]c(CN2CCCCC2)nc2c1C1(CCCC1)Cc1ccccc1-2 > 20.6 µM
CC(C(=O)N(C)C)N(C#N)c1nc(N(C)C)nc(N(C)C)n1 (stereo not given) > 20.6 µM
CCCCC(C(=O)O)C(C)CC(=O)Nc1cccc(C(=O)O)c1 (stereo not given) > 20.6 µM
CC1(C)Cc2[nH]c(=O)c(C#N)cc2CS1 > 20.6 µM
CCCCNc1nc2c(c(=O)n(C)c(=O)n2C)n1Cc1cccc(OC)c1 > 20.6 µM
O=C1CC(c2ccco2)CC(O)=C1C=NCCN1CCN(C2CC(=O)N(c3ccccc3)C2=O)CC1 (stereo not given) > 20.6 µM
CCCc1nnc(NC(=O)Nc2ccccc2OC)s1 > 20.6 µM
Cc1ccc(-c2ccc(/C=N/c3ncn[nH]3)o2)cc1Cl > 20.6 µM
CC(=O)CCn1c(=O)n(CCC(C)=O)c(=O)n(CCC(C)=O)c1=O > 20.6 µM
COC(=O)c1ccc(C(=O)OC)c(NC(=O)c2cc3ccccc3o2)c1 > 20.6 µM
CCCN(CCC)C(=O)CC(c1ccc(F)cc1)c1ccco1 (stereo not given) > 20.6 µM
CCOC(=O)c1[nH]c2ccccc2c1N=CN(CC)CC > 20.6 µM
